Compounds without any hit were thinned out: in the full panel of roughly 79,000, 15% have a hit. A number with no mark means an inactive call. Activity calls are given as the source filed them. Rule as the data show it: active = growth inhibition above about 70%; inactive = the rest. Where a SMILES comes first, the peptide text is derived from it. The star is where a group is joined. Cbz = O=C(OCc1ccccc1)*; Boc = CC(C)(C)OC(=O)*; OSu = O=C1CCC(=O)N1O*; Bn = c1ccc(C*)cc1
Assay: NCI Yeast Anticancer Drug Screen. Data for the mlh1 rad18 strain (AID 175)
Conditions: S. cerevisiae mlh1 rad18 strain growth inhibition; at 50.0 µM; active compounds read high
Outline: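 Yeast w/ defined DNA-repair lesions; compound exposure; growth vs vehicle controls → % inhibition.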

| Structure (SMILES) | growth inhibition |
| --- | --- |
| O=C1NCCc2c1sc1ccccc21 | -6.9% |
| O=C(/C=C/c1ccccc1)Nc1ccccc1C(F)(F)F | 18.2% |
| CC(=O)Nc1ccccc1Cc1nc2ccccc2c(=O)[nH]1 | 16.8% |
| O=CN1CCN(c2ccc3ccc(=O)[nH]c3n2)CC1 | -14.2% |
| COc1ccc(C(CC(=O)c2ccccc2)SCCN2CCOCC2)cc1 (stereo not given) | 3.6% |
| CCn1c(=O)c2c3ccc(OC(C)=O)cc3[nH]c2c2ccc(OC(C)=O)cc21 | -21.6% |
| CC(C)(C)OC(=O)NC(Cc1ccc(OCc2ccccc2)cc1)C(=O)NC(CCCCNC(=O)OCc1ccccc1)C(=O)NC(CCCCNC(=O)OCc1ccccc1)C(=O)ON1C(=O)CCC1=O (stereo not given) (Boc-Tyr(Bn)-Lys(Cbz)-Lys(Cbz)-OSu; configuration not given here) | 16.5% |
| COc1cc(C(=O)O)c(I)c(OC)c1OC | -9.65% |
| CCOC(=O)Cn1cnc2sc3c(c2c1=O)CCCC3 | 35.9% |
| O=C1NC(=O)C(c2ccc(Cl)c(Cl)c2)N1 (stereo not given) | -3.55% |
| CC1(C)OC2OC(CI)C3OC(C)(C)OC3C2O1 (stereo not given) | -1.45% |
| CCCCCCCCCCCCCCCCCCNC(=O)Nc1ccc(OC)cc1OC | 13.3% |
| CC(C)CCCC(C)C1CCC2C3CC=C4CC(OC(=O)c5ccncc5)CCC4(C)C3CCC12C (stereo not given) | -23.6% |
| Cc1cc2c(C)nn(Cc3ccccc3)c2c(C(=O)O)c1C | 26.8% |
| COc1cc(CC2c3cccc(Oc4ccc(C)cc4)c3CCN2C)ccc1Oc1ccc(C)cc1 (stereo not given) | 98% (active) |
| O=C(CCC/C(CC(=O)c1ccc(Cl)cc1)=N\NC(=O)c1cc2ccccc2cc1O)Nc1cccc([N+](=O)[O-])c1 | 56.8% |
| CCC(C(=O)OC)C1CCCCC1 (stereo not given) | 22.4% |
| COc1ccc(OC)c(N=Cc2cccs2)c1 | 22.1% |
| CO[C@H]1C[C@H]2[C@@H]3CCC4=CC(=O)CC[C@]4(C)[C@H]3CC[C@]2(C)[C@@]1(O)C(=O)CO | -27.6% |
| N#C/C(=C\c1cccc(Cl)c1)C(=O)c1ccccc1 | 33.2% |

| Structure (SMILES) | growth inhibition |
| --- | --- |
| Cc1ncc([N+](=O)[O-])n1CCSC(N)=O | 33.5% |
| CC(=O)c1cc2c(cc1C)C(C)=C(C)C2(C)C | -2.9% |
| OCCCC1CCN(CCO)CC1 | -10.3% |
| CC1c2c(ccc3c2CCC=C3)CCC1CC1=CCCc2ccc3ccccc3c21 (stereo not given) | 9.85% |
| O=S1(=O)CC2C3CC(Oc4ccccc4)C(C3)C2C1 (stereo not given) | -6.5% |
| C1CCC(NCSC2=NCCS2)CC1 | 1.9% |
| Cc1cc(C)c(Br)c(C)c1C | -22.7% |
| Cc1ccc(-c2cc(=O)c3cc(C)c(C)c(C(=O)O)c3o2)cc1N | -7.4% |
| COC1OC(COS(=O)(=O)c2ccc(C)cc2)C(N(C)C(C)=O)C1OS(=O)(=O)c1ccc(C)cc1 (stereo not given) | 0.65% |
| CNC(=O)c1ccccc1N | -17.2% |
| CCOC(=O)N/N=C(/OCC)c1ccccc1 | 5.8% |
| CC1=CC(=O)C(=O)c2ccccc21 | -4.9% |
| CC(C)(C)c1onc2c1C(=O)c1ccccc1-2 | -2.75% |
| COC12CC3C4CCC5CC(O)CCC5(C)C4CCC3(C)C1C(C)C1(CCC(C)CO1)O2 (stereo not given) | -0.4% |
| CN1C(c2ccccc2)NC(=O)C12CCN(CCCC(=O)c1ccccc1)CC2 (stereo not given) | 45.2% |
| CC(C)C1=C(Cc2ccccc2)C(=O)O/C1=C\c1ccc(O)c(Cl)c1 | -20.1% |
| CC12C(=O)NC(c3ccccc3)(c3ccccc31)C1C(=O)N(C(N)=O)C(=O)C12 (stereo not given) | 4.4% |
| CCOC(=O)c1cnc(SC)nc1N | -3.5% |
| C/C(=N\NC(=O)CCCCC(=O)N/N=C(\C)c1ccc(C)cc1)c1ccc(C)cc1 | -2.7% |
| O=[N+]([O-])c1ccc(N/N=C/c2ccc(CO)cc2)c([N+](=O)[O-])c1 | 17.2% |

Reference: PubChem BioAssay (NCI)
